Test results from PubChem BioAssay (NCATS).
Inconclusive results are not listed. Calls of active or inactive are those of the source. Unless noted, calls follow the shape of the dose curve; as a rule, active = well fitted curve in the direction sought with a large enough effect; inconclusive = small, poorly fitted or top-dose-only effect, or another doubt; inactive = no such curve, though single readings can be large; an effect the other way counts as inactive or inconclusive.

Key:
[1] = qHTS for differential inhibitors of proliferation of Plasmodium falciparum line GB4 (AID 1816); conditions: Potency: Plasmodium falciparum GB4 proliferation inhibition;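 also: parasite growth measured after 72 h incubation; 0% = vehicle DMSO and -100% = reference inhibitor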
[2] = qHTS for differential inhibitors of proliferation of Plasmodium falciparum line 3D7 (AID 1876);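 also: parasite growth measured after three days of culture; 0% = vehicle wells and -100% = reference inhibitor wells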
[3] = qHTS for differential inhibitors of proliferation of Plasmodium falciparum line D10 (AID 1877);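 also: parasites grown with compound for 72 h before DNA staining; plate controls were vehicle wells for no effect and reference inhibitor wells for full effect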
[4] = qHTS for differential inhibitors of proliferation of Plasmodium falciparum line Dd2 (AID 1882); conditions: Potency: Plasmodium falciparum Dd2 proliferation inhibition;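 also: series mostly up to about 29 µM; compound exposure of 72 h on infected erythrocytes; plate controls were DMSO vehicle for no effect and 0.29 µM artemisinin for full effect; nearly all actives have a fitted effect of over 65% in size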
Outline: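 RBC culture, 0.3% parasitemia / 2.5% Hct final; cpd added by pin tool in DMSO; 72 h, 37 C, 5% CO2; lysis buffer + SYBR Green I, o/n RT dark; FI 485/535; norm. to artemisinin 0.29 uM and DMSO.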

[5] = qHTS for differential inhibitors of proliferation of Plasmodium falciparum line W2 (AID 1883); conditions: Potency: Plasmodium falciparum W2 proliferation inhibition;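 also: parasites grown with compound for 72 h before lysis and staining; 0% = vehicle wells and -100% = control inhibitor wells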
[6] = qHTS for differential inhibitors of proliferation of Plasmodium falciparum line HB3 (AID 1886); conditions: Potency: Plasmodium falciparum HB3 proliferation inhibition;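 also: parasites grown with compound for 72 h before SYBR Green readout; plate controls were vehicle for no effect and reference inhibitor for full effect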
[7] = qHTS Assay for Modulators of Human Peripheral Myelin Protein 22 (PMP22) Expression/Activity (AID 1967; active = well fitted curve in the direction sought with a large enough effect in the signal ratio; the % refers to the signal ratio;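 also: 0% = untreated cells and 100% end not stated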)
Outline: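 Quantitative HTS in a mouse Schwann cell line expressing dual click beetle luciferases: Pmp22 promoter (green) and control EF-alpha promoter (red). After 24h treatment, corrected green/red signal ratio gave %Activity relative to untreated cells.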

[8] = target: Ferritin light chain (Equus caballus) (UniProt P02791); test: qHTS Validation Assay for Identification of Novel General Anesthetics (AID 2323); also: series mostly up to about 77 µM; % is scaled to controls: 0 for no effect and ±100 for the full control effect
Sequence of Ferritin light chain (Equus caballus) (P02791 2-175 limits assumed): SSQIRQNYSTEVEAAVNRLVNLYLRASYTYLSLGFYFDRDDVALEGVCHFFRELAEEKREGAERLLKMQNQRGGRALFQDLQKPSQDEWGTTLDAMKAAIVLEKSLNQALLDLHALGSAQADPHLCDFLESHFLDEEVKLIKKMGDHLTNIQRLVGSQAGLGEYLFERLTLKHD
Outline: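 Apoferritin from horse spleen (10 uM) was mixed with 1-aminoanthracene at 50% saturation in PBS, then compounds were added. After 10 min at room temperature, fluorescence was read (ex 380 nm, em 535 nm) and normalized to free-probe and complex controls.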

[9] = target: ATP-dependent DNA helicase Q1 (Homo sapiens) (UniProt P46063); test: qHTS Validation Assay for Inhibitors of RecQ-Like Dna Helicase 1 (RECQ1) (AID 2353);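 also: plate controls were DMSO vehicle for no effect and enzyme-free control for full effect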
Sequence of ATP-dependent DNA helicase Q1 (Homo sapiens) (P46063 whole entry, looked up): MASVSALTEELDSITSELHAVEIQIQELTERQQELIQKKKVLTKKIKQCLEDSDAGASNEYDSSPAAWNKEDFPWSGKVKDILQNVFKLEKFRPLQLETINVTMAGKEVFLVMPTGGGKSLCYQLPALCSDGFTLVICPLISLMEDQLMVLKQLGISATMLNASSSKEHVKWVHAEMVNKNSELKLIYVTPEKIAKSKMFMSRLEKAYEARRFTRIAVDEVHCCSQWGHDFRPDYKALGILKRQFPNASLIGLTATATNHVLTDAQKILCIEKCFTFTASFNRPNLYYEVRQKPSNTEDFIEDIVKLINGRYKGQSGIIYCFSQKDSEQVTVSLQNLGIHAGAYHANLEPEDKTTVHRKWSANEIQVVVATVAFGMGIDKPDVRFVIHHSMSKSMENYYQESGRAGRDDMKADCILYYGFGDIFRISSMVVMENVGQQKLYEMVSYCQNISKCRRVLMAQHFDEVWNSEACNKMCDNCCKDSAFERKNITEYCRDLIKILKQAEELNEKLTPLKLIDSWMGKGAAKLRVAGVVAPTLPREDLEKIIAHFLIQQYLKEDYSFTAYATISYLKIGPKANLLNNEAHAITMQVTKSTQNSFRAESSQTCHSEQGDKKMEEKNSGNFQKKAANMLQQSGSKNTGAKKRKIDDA
Outline: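 RECQ1T1 50 nM; forked duplex (20 bp + 30-nt ss tails) 200 nM, ATP 2 mM final; pH 8.0, 2 mM MgCl2, 2.5 ug/ml poly(dI-dC); 15 min compound preincubation; discontinuous kinetic read over 2 h at RT.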

[10] = target: RecQ-like DNA helicase BLM (Homo sapiens) (UniProt P54132); test: qHTS Validation Assay for Inhibitors of Bloom's syndrome helicase (BLM) (AID 2364);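 also: plate controls were DMSO vehicle for no effect and enzyme-free control for full effect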
Outline: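 Forked 20-bp duplex substrate (200 nM, TAMRA/BHQ-2) plus 2 mM ATP added after 15 min compound preincubation with 50 nM enzyme, pH 8.0, poly(dI-dC) 2.5 ug/ml. Strand separation followed by fluorescence (525/598 nm) over 2 h, normalized to enzyme-free and DMSO controls.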

[11] = Validation screen for small molecules that induce DNA re-replication in MCF 10A normal breast cells (AID 463097); also: 0% is about no effect; nearly all actives have a fitted effect of over 60% in size
Outline: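 DNA re-replication was detected as a rise in nuclei with elevated Hoechst fluorescence after a 48 hr compound exposure of MCF 10A cells at 37 C.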

[12] = Quantitative high throughput screen for delayed death inhibitors of the malarial parasite plastid, 48 hour incubation (AID 488752); also: % is scaled to controls: 0 for no effect and ±100 for the full control effect; nearly all actives have a fitted effect of over 65% in size
Outline: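 Luciferase-expressing P. falciparum in RBCs, 2% Hct, 0.1% parasitemia final; RPMI 1640 + 0.5% Albumax; 48 h, 37 C, 5% CO2; luminescence readout, signal drop = growth inhibition.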

[13] = target: M-phase phosphoprotein 8 (Homo sapiens) (UniProt Q99549); test: qHTS Validation Assay for Inhibitors for MPP8 Chromodomain Interactions with Methylated Histone Tails (AID 488949);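 also: AlphaScreen signal from MPP8 chromodomain bound to biotinylated H3K9me3 peptide; top concentration of the series differs between compounds; % is scaled to controls: 0 for no effect and ±100 for the full control effect; nearly all actives have a fitted effect of over 55% in size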
Outline: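 Disruption of the preformed MPP8–trimethyl-H3K9 peptide complex (both 50 nM, 30 min, RT) is measured after 30 min compound exposure, using AlphaScreen proximity beads; aurintricarboxylic acid titration serves as plate control.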

[14] = target: Transient receptor potential cation channel subfamily V member 1 (Homo sapiens) (UniProt Q8NER1); test: HTS Assay for Compounds that Act as Enhancers of the Vanilloid Receptor 1 (AID 488979); also: 0% is about no effect
Sequence of Transient receptor potential cation channel subfamily V member 1 (Homo sapiens) (Q8NER1 whole entry, looked up): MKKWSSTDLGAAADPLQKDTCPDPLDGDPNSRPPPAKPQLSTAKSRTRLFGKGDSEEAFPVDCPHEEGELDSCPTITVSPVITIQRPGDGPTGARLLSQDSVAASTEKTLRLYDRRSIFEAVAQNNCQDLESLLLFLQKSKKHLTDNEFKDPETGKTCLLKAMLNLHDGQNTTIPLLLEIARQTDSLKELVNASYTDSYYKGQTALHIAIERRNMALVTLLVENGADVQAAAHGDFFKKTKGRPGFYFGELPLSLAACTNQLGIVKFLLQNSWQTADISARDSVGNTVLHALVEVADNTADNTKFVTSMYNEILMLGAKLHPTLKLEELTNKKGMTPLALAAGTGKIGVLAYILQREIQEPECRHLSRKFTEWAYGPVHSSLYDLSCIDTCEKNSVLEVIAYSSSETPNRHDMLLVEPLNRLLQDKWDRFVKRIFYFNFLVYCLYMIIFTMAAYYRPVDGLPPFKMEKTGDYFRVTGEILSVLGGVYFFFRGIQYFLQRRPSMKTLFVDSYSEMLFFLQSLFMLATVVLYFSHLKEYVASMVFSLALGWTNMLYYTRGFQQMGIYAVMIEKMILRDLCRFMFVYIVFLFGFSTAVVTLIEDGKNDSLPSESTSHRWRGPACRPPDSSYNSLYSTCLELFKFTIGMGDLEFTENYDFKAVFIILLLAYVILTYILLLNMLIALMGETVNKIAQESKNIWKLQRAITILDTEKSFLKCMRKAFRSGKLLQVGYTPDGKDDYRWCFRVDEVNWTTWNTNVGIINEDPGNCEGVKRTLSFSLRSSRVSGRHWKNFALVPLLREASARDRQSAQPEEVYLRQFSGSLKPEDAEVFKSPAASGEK
Outline: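 Calcium influx kinetics via Fluo-8 (480/520 nm) in TRPV1-expressing cells, 2000/well cultured overnight at 35.5C. Compound-alone read 3 min (agonist phase), followed by EC20 capsaicin challenge for 2 min (enhancer phase).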

[15] = target: Thyrotropin receptor (Homo sapiens) (UniProt P16473); test: qHTS Assay for Antagonists of the Thyroid Stimulating Hormone Receptor (AID 488980); also: series mostly up to about 58 µM; 0% is about no effect
Sequence of Thyrotropin receptor (Homo sapiens) (P16473 whole entry, looked up): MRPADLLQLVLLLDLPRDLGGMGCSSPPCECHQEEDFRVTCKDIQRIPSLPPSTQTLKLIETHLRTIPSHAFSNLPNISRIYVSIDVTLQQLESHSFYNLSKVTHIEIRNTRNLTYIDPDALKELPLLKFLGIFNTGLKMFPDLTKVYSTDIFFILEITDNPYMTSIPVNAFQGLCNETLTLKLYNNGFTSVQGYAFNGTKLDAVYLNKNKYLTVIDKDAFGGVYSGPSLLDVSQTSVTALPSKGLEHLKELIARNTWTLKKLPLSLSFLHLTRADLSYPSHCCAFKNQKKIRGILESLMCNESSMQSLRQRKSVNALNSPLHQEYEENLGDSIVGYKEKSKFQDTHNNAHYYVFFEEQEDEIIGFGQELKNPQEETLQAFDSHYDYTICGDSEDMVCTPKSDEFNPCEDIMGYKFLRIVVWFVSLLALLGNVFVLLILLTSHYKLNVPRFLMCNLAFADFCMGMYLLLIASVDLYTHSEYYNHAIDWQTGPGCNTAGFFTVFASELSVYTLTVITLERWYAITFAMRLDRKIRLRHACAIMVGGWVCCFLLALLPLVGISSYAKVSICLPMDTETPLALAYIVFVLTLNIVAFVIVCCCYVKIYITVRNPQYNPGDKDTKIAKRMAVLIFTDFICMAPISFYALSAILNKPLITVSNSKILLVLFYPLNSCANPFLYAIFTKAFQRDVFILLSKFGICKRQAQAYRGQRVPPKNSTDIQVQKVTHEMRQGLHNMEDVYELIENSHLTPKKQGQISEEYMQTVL
Outline: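 Cells expressing human TSHR (HEK293) are dispensed in HBSS/HEPES containing 70 uM RO 20-1724, compound is added, then TSH at EC80 (4 nM final). Antibody in lysis buffer follows, 30 minutes at room temperature before HTRF detection.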

[16] = target: Thyrotropin-releasing hormone receptor (Homo sapiens) (UniProt P34981); test: qHTS for Small Molecule Agonists and Allosteric Enhancers of Human TRH Receptor: Validation Screen for Agonists (AID 493127;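 active = calcium activation more than 3 SD above the typical response in the agonist read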;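 also: intracellular calcium rise by fluo-8 fluorescence before TRH EC20 addition; 0% is about no effect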); conditions: TRH receptor agonist cell assay; at 2 µM; active compounds read high
Sequence of Thyrotropin-releasing hormone receptor (Homo sapiens) (P34981 whole entry, looked up): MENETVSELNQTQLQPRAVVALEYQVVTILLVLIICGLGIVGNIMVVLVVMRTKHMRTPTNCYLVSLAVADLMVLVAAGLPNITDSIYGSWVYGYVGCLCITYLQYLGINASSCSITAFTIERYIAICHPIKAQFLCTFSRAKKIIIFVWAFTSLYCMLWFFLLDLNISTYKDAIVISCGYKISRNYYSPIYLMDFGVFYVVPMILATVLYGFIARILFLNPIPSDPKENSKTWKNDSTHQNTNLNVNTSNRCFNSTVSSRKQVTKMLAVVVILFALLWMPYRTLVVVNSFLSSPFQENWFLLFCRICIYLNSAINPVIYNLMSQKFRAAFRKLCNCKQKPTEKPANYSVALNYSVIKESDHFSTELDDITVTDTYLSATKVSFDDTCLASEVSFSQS
Outline: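 Read-out: intracellular calcium release measured kinetically by FDSS (fluo-8, ex 480/em 530 nm), 1 reading/s after a 10-cycle baseline. TRHR cells, 2000/well, cultured 18 h at 33.5C, dye-loaded at room temp. Compound-evoked positive calcium signal flags agonists.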

[17] = target: Galactokinase (Homo sapiens) (UniProt P51570); test: qHTS Validation Assay for Inhibitors of Human Galactokinase (GALK) (AID 493189); also: 0% is about no effect
Sequence of Galactokinase (Homo sapiens) (P51570 whole entry, looked up): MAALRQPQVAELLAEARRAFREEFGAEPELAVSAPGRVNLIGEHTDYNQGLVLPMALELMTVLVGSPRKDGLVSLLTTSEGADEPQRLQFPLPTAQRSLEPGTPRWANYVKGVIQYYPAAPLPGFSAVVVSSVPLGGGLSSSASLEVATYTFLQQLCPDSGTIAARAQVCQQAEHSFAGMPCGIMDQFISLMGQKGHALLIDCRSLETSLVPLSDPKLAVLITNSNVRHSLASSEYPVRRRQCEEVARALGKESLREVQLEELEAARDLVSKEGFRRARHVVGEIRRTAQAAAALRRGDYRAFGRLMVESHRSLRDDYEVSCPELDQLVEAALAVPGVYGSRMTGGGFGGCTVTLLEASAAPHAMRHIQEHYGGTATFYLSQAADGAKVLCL
Outline: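 Compounds were pin-transferred into ATP buffer, then GALK-galactose mix was added (final 5 nM enzyme, 100 uM galactose, 35 uM ATP). After 1 h at room temperature, remaining ATP was measured luminescently.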

[18] = Validation screen for small molecules that induce DNA re-replication in SW480 colon adenocarcinoma cells (AID 504364); also: 0% is about no effect
Outline: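 Read-out: total Hoechst intensity of nuclei by fluorescence scanning imager; hits raise the fraction of nuclei with elevated DNA content. Cells received compound for 48 hr at 37 C before a 40 min stain.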

[19] = target: DNA dC->dU-editing enzyme APOBEC-3G (Homo sapiens) (UniProt Q9HC16); test: qHTS for inhibitors of Vif-A3G interactions: Validation (AID 588379); also: 0% is about no effect
Sequence of DNA dC->dU-editing enzyme APOBEC-3G (Homo sapiens) (Q9HC16 whole entry, looked up): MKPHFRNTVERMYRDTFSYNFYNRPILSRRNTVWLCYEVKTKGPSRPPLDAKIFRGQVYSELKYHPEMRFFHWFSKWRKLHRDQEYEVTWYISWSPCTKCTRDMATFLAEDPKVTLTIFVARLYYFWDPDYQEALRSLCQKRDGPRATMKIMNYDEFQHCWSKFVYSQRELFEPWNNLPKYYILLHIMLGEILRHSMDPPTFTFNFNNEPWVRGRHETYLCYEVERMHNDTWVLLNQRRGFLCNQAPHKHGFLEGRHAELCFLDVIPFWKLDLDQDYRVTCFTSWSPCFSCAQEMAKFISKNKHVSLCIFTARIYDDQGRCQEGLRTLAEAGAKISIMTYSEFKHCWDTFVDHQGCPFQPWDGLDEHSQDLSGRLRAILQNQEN
Outline: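 Yellow fluorescence (Ex 488, Em 500-530) of Vif-coexpressing HeLa A3G-eYFP cells, scanned by Acumen cytometer, reports blocked A3G degradation. Cells plated at 700/well overnight at 37 deg C before compound addition, then a further overnight compound incubation at 37 deg C.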

[20] = target: Voltage-gated inwardly rectifying potassium channel KCNH2 (Homo sapiens) (UniProt Q12809); test: qHTS Assay for Small Molecule Inhibitors of the Human hERG Channel Activity (AID 588834);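 also: U2OS cells transduced with hERG by BacMam; top concentration of the series differs between compounds; % is scaled to controls: 0 for no effect and ±100 for the full control effect; lower thallium flux fluorescence means stronger hERG block; nearly all actives have a fitted effect of over 50% in size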
Sequence of Voltage-gated inwardly rectifying potassium channel KCNH2 (Homo sapiens) (Q12809 whole entry, looked up): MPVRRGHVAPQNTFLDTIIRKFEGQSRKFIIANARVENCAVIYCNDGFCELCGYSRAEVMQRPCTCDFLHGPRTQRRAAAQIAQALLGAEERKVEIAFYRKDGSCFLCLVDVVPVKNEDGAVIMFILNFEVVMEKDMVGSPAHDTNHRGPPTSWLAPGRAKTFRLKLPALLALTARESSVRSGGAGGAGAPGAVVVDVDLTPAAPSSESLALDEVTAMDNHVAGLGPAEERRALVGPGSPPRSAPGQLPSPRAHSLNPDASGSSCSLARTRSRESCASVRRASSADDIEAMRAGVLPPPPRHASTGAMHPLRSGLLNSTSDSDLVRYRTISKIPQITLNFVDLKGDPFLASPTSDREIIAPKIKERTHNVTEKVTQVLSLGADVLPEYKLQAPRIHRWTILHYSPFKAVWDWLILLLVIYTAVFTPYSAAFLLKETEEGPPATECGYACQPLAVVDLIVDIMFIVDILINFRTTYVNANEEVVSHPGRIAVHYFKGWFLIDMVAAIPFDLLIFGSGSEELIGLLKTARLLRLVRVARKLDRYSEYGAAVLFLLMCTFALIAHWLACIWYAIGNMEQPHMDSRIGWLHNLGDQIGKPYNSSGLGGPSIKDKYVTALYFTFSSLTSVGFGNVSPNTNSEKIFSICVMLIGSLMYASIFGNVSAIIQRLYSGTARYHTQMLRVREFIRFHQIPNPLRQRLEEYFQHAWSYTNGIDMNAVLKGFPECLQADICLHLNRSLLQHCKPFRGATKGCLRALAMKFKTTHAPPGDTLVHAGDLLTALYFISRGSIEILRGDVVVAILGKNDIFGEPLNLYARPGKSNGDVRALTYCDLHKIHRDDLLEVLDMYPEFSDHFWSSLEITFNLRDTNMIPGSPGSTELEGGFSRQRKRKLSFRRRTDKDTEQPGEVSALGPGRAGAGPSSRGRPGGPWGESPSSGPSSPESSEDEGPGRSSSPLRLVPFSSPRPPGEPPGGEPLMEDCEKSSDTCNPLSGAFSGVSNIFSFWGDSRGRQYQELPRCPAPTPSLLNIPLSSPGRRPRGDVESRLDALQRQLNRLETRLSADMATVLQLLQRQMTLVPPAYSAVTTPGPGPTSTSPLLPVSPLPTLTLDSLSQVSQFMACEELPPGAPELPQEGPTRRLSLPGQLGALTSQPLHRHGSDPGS
Outline: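 Cells were infected with hERG-BacMam virus for 4 hrs at room temperature, grown overnight, then seeded at 2000/well. After dye loading and roughly 10 min compound treatment, thallium influx was triggered and fluorescence recorded.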

[21] = system: Zika virus NS2B-NS3 protease; test: Primary screen GU AMC qHTS for Zika virus inhibitors (AID 1347154);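 also: 0% = no-inhibitor control and -100% = no-enzyme control; nearly all actives have a fitted effect of over 70% in size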
Outline: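 Fluorogenic AMC-substrate cleavage by noncovalent NS2B-NS3 protease complex (25 nM, pH 8.0 Tris buffer with Tween 20) followed for 15 minutes at room temperature (~20% conversion). Percent inhibition from ex340/em450 signal change, fitted by 4-parameter Hill equation.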

Cc1cccc(C)c1NC(=O)C[N+](C)(C)C
inactive: Potency [1] | Potency [2] | Potency [3] | Potency [4] | Potency [5] | Potency [6] | outcome [7] | outcome [8] | Potency [9] | Potency [10] | Potency [11] | Potency [12] | Potency [13] | outcome [14] | outcome [15] | activation [16] -0.0625% | outcome [17] | outcome [18] | Potency [19] | Potency [20] | Potency [21]
